This passage reports Potency, outcome and activity change, positive = activation results from PubChem BioAssay (NCATS).

Unmarked numbers belong to inactive results. Results filed as inconclusive are left out. Calls of active or inactive are those of the source. Unless noted, calls follow the shape of the dose curve; as a rule, active = well fitted curve in the direction sought with a large enough effect; inconclusive = small, poorly fitted or top-dose-only effect, or another doubt; inactive = no such curve, though single readings can be large; an effect the other way counts as inactive or inconclusive.

In test [1] the target is Cytochrome P450 2C9 (Homo sapiens) (UniProt P11712). Nature of the test: qHTS Assay for Inhibitors and Substrates of Cytochrome P450 2C9 (AID 883). Also: nearly all actives have a fitted effect of over 60% in size. Also: potency is read from the fitted curve at half-maximal effect. The gist of the method:
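Human CYP2C9 (10nM) hydroxylated Luciferin-H (100uM, at its KM) to luciferin in 25mM KPO4. Compound was preincubated 10 min at 37C, then NADPH regeneration started a 60 min reaction at 37C. Luminescence was read after detection reagent, normalized to 57uM sulphaphenazole.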
A general note: qHTS replaces the single test concentration by a dilution series.

Test [2] has as its target Cytochrome P450 3A4 (Homo sapiens) (UniProt P08684). As to the kind of experiment: qHTS Assay for Activators of Cytochrome P450 3A4 (AID 885). Also: nearly all actives have a fitted effect of over 65% in size. Put shortly:
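CYP3A4 activity: Luciferin-PPXE O-dealkylation, 25uM substrate, 200mM KPO4, RT throughout. Read-out is luciferase luminescence; higher values reflect activation.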

Test [3] has the same target. As to the kind of experiment: qHTS Assay for Inhibitors and Substrates of Cytochrome P450 3A4 (AID 884). Also: nearly all actives have a fitted effect of over 50% in size. Also: potency is read from the fitted curve at half-maximal effect. Put shortly: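 Luminescent readout of luciferin produced by CYP3A4 (20 nM) dealkylation of Luciferin-PPXE, 25 uM (its KM). NADPH-driven reaction ran 60 min at RT after 10 min compound preincubation; data scaled to 57 uM ketoconazole as 100% inhibition.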
Test [4] in a line: Confirmation and Secondary Assay for Modulators of Hemoglobin Beta Chain Splicing at IVS2 654 locus (AID 910).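 Also: per-well total GFP intensity by laser scanning cytometry after 2-day treatment; % of control where 0% means no effect.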 Put shortly: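 HeLa cells stably carrying EGFP interrupted by mutant beta-globin IVS2-654 intron (CMV-driven) were treated with compound for 2 days at 37C; corrected splicing was scored as total peak GFP intensity per well (488 nm excitation, 500-520 nm emission).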
A short description of test [5]: Confirmation and Secondary Assay for Modulators of Hemoglobin Beta Chain Splicing at IVS2 705 locus (AID 930).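 Also: HeLa cells stably expressing the EGFP-705 splicing reporter; GFP fluorescence per well restored by corrected splicing of the IVS2-705 intron in EGFP; series mostly up to about 46 µM; % of control where 0% means no effect.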 The gist of the method:
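First, HeLa EGFP-705 cells are seeded at 500/well in Optimem with 2% FCS and left overnight. Next, compound or DMSO is added for 2 days. Finally wells are laser-scanned and total peak GFP intensity scored.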

Test [6] is described as follows: qHTS Assay for Identification of Small Molecule Antagonists for NFkB Signaling Pathway (AID 895; active = well fitted inhibition curve with a large enough effect in the signal ratio, with a control signal flat, not every such curve was filed as active; the % refers to the signal ratio; also: % is scaled to controls: 0 for no effect and ±100 for the full control effect). The gist of the method:
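NFkB-bla ME-180 cervical carcinoma cells with beta-lactamase reporter under NFkB response element; compounds added, then TNF alpha at 10 pM final (EC50), 5 h at 37 C. LiveBLAzer substrate 2 h, room temperature; emission 460/530 nm at 405 nm excitation.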

The target in test [7] is Cytochrome P450 2C19 (Homo sapiens) (UniProt P33261). Nature of the test: qHTS Assay for Inhibitors and Substrates of Cytochrome P450 2C19 (AID 899). Also: % is scaled to controls: 0 for no effect and ±100 for the full control effect; nearly all actives have a fitted effect of over 60% in size. Put shortly: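 Human CYP2C19 (5nM) with Luciferin-H EGE at 10uM (its KM) in 50mM KPO4 was preincubated with compound for 10 min at 37C. NADPH regeneration started a 60 min 37C reaction. Luciferin was read by luminescence, normalized to 57uM ketoconazole.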

Test [8] in a line: qHTS Assay for Identification of Small Molecule Agonists for Thrombopoietin (TPO) Signaling Pathway (AID 917). Also: % is scaled to controls: 0 for no effect and ±100 for the full control effect. Put shortly: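 Stimulation at the TPO EC50 (26 pM final) was used to detect activators. Ba/F3 mouse cells bearing human TPO receptor and a luciferase reporter under the Glycoprotein IIb promoter were exposed to compounds for 24 hrs at 37 C.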
Test [9] addresses Muscarinic acetylcholine receptor M1 (Rattus norvegicus) (UniProt P08482). As to the kind of experiment: qHTS Assay for Antagonists of Acetylcholine Muscarinic M1 Receptor: Kinetic Measurement of Intracellular Calcium Response (AID 943). Also: nearly all actives have a fitted effect of over 75% in size. Also: potency is read from the fitted curve at half-maximal effect. Put shortly:
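Quantitative HTS in CHO-M1 (rat receptor) cells: 10 min compound exposure ahead of 100 nM carbachol, Fluo-4 fluorescence followed 4 min, value expressed as peak-to-basal ratio.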

For test [10] the target is unchanged. As to the kind of experiment: qHTS Assay for Antagonists of Acetylcholine Muscarinic M1 Receptor: Measurement of IP-One Response (AID 944). Also: nearly all actives have a fitted effect of over 75% in size. Put shortly:
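Antagonism was measured as loss of carbachol-driven (EC80) IP1 accumulation in CHO cells carrying rat M1, using a homogeneous IP-One TR-FRET kit read at 620 and 665 nm.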

Test [11] has as its target Guanine nucleotide-binding protein G(i) subunit alpha-1 (Homo sapiens) (UniProt P63096). As to the kind of experiment: qHTS Assay for Inhibitors of RGS12 GoLoco Motif Activity (Green Fluorophore) (AID 879).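 Also: 0% = labeled peptide with Gαi1 and full inhibition = labeled peptide alone without protein; negative values mean loss of peptide binding seen as reduced polarization.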 Put shortly: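 A drop in FITC polarization marked displacement of the FITC-tagged RGS12 GoLoco peptide (10 nM) from Gαi1 (50 nM). Compounds were incubated 10 min at room temperature in Tris pH 7.5 buffer containing 150 mM NaCl, 0.1 mM GDP and 0.05% NP40; unlabeled peptide titration served as control.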

The target of test [12] is Cytochrome P450 2D6 (Homo sapiens) (UniProt P10635). Nature of the test: qHTS Assay for Inhibitors and Substrates of Cytochrome P450 2D6 (AID 891).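 Also: luciferin methyl ether substrate demethylated by CYP2D6 with NADPH regeneration; % is scaled to controls: 0 for no effect and ±100 for the full control effect; nearly all actives have a fitted effect of over 60% in size.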 Put shortly:
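Luminescent read-out of luciferin formed by 5 nM human CYP2D6 demethylating 30 uM Luciferin-ME EGE (Km level) over 60 min at room temperature after NADPH regeneration addition. Data normalized to full inhibition by 1.43 uM quinidine.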

Test [13] in a line: qHTS Assay for Identification of Small Molecule Antagonists for Thrombopoietin (TPO) Signaling Pathway (AID 918). Also: potency is read from the fitted curve at half-maximal effect; nearly all actives have a fitted effect of over 60% in size. To be noted: TPO-dependent cell signaling reporter, antagonist mode. The gist of the method: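 Antagonist mode at EC50 TPO (26 pM) in IL-3-free medium; murine Ba/F3 cells with human TPO receptor and GPIIb-promoter luciferase, 24 hrs at 37 C before luminescent detection.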

Cytochrome P450 2C19 (Homo sapiens), sequence (P33261 whole entry, looked up): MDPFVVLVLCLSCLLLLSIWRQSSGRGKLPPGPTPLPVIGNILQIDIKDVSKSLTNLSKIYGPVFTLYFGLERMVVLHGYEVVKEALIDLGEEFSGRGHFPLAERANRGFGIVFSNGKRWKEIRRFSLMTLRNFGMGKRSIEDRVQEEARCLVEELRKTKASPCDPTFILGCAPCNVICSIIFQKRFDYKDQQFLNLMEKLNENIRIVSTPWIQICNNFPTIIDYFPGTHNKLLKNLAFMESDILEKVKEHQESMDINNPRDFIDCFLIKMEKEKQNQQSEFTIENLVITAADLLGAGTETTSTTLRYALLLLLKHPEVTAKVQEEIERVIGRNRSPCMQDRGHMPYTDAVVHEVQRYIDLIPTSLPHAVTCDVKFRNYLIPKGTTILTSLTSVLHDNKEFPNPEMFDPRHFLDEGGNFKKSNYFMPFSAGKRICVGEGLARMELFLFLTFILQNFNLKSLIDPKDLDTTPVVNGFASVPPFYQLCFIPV
Guanine nucleotide-binding protein G(i) subunit alpha-1 (Homo sapiens), sequence (P63096 whole entry, looked up): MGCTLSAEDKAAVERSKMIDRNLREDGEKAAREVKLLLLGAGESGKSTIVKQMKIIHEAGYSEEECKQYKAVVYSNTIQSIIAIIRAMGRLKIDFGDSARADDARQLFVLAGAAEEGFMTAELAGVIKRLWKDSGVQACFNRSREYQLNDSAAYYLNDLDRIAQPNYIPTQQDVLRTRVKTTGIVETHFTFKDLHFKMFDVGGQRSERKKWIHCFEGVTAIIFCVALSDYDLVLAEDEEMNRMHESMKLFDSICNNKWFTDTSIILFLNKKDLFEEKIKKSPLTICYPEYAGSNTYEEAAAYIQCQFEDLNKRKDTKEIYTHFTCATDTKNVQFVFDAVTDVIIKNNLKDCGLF
Cytochrome P450 2D6 (Homo sapiens), sequence (P10635 whole entry, looked up): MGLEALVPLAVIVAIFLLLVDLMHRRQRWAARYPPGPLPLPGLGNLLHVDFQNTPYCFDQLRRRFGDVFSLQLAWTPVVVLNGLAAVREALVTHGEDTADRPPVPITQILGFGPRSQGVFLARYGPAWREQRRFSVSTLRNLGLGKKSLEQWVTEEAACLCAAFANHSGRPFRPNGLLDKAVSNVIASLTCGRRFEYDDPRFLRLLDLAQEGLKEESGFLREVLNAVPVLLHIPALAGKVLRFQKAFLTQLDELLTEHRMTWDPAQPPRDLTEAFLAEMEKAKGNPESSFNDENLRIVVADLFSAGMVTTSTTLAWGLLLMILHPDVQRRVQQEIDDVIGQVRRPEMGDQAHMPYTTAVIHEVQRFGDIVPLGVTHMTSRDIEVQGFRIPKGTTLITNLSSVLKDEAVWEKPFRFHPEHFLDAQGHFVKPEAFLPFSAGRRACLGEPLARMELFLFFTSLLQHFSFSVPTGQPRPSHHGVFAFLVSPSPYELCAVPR
Cytochrome P450 3A4 (Homo sapiens), sequence (P08684 whole entry, looked up): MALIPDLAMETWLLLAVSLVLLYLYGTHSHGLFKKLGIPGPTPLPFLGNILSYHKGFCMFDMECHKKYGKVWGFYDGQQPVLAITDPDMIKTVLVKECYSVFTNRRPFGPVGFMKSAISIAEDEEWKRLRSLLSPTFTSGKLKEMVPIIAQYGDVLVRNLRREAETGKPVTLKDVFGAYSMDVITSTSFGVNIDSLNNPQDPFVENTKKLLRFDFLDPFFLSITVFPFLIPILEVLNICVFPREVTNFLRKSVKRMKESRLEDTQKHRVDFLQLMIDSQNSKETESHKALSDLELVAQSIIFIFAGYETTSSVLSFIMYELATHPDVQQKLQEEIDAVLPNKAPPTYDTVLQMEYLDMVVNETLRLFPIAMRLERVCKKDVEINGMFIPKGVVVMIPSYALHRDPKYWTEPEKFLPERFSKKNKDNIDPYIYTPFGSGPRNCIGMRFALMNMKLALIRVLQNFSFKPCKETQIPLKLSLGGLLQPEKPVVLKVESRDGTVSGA
Muscarinic acetylcholine receptor M1 (Rattus norvegicus), sequence (P08482 whole entry, looked up): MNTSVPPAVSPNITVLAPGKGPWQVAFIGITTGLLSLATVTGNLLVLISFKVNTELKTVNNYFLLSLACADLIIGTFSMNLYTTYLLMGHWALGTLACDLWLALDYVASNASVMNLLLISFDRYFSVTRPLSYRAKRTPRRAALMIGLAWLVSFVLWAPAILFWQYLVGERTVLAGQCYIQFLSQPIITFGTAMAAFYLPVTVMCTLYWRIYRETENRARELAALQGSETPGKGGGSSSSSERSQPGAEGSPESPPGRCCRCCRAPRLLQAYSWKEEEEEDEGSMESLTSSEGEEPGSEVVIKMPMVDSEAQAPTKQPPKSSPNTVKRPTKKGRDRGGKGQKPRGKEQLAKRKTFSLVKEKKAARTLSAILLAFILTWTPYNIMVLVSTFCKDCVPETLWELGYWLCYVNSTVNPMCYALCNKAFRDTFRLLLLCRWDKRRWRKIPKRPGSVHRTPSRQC
Cytochrome P450 2C9 (Homo sapiens), sequence (P11712 whole entry, looked up): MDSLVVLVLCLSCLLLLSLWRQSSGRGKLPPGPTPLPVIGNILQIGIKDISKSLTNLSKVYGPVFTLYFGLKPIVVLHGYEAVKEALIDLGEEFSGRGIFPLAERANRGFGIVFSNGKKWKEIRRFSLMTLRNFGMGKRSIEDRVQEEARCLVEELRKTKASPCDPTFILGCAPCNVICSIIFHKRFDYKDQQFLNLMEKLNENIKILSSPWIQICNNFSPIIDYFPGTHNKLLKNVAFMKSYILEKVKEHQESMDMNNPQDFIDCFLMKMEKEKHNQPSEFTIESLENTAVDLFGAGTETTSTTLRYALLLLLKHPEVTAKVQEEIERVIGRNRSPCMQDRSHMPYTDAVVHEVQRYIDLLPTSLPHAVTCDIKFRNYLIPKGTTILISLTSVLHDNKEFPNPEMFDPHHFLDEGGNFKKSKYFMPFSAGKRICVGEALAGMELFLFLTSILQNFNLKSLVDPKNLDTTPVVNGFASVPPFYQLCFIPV

Consider `NC[C@@H]1O[C@H](c2ccccc2)Cc2c1ccc(O)c2O`, for which, in [1], the Potency is 6.31 µM (active). Besides, the Potency entry in test [2] is “inactive”.
As to `c1ccc(C2CN3CCSC3=N2)cc1` (stereo unspecified), the Potency result in test [3] and in test [4] was “inactive” in each case. Also, in [5], the call was inactive.
In the case of `C=C(C)C1CC=C(C(=O)O)CC1` (stereo unspecified), the Potency entry in test [3] and in test [4] was “inactive” in each case. For the same compound, the outcome in test [5] was inactive.
Consider `Cc1nc(N=Nc2ccc(C(=O)O)cc2)c(COP(=O)(O)O)c(C=O)c1O`, for which the Potency result in test [1], in test [2], in test [6], in test [7], in [8] and in test [9] was “inactive” in each case. Moreover, in test [10], the Potency entry was “inactive”.
With `NCCNS(=O)(=O)c1cccc2c(Cl)cccc12`, the Potency entry in [11], in test [9] and in test [10] was “inactive” throughout.
On to `C[C@](Cc1ccc(O)c(O)c1)(NN)C(=O)O`, for which the Potency result in test [1], in test [12] and in test [7] was “inactive” in each case.
As for `CC[C@@H]1Cc2cc(O)ccc2C2=C1c1ccc(O)cc1C[C@H]2CC`, in test [11], the Potency entry is “inactive”. Also, the Potency in [9] is 12.6 µM (active).
In the case of `Oc1cc(O)c2c(c1)O[C@H](c1ccc(O)c(O)c1)[C@@H](O)C2`, the Potency entry in test [1], in test [3], in [12] and in test [7] was “inactive” each time.
Consider `O=C(O)Cc1ccc(O)c(O)c1`, for which the Potency entry in [9] is “inactive”.
Regarding `N[C@@H](CS(=O)O)C(=O)O`, the Potency result in test [11], in test [8], in test [9] and in test [10] was “inactive” in each case.
Turning to `CCCCCCCCCCC(C)(C)C(=O)Nc1c(OC)cc(OC)cc1OC`, the Potency in test [3] was 7.94 µM (active). Besides, the Potency entry in test [2] was “inactive”.
On to `Nn1nnc2ccccc21`, for which the Potency result in test [11] and in test [10] was “inactive” in each case.
`COC(=O)[C@H](NC(=O)c1cc(-c2ccccc2)nc2ccccc12)c1ccccc1`: the Potency result in [11], in test [8] and in test [10] was “inactive” each time.
As to `CC(C)(C)c1ccc(/C=C/C(=O)Nc2ccc3c(c2)OCCO3)cc1`, the Potency result in [3] is “inactive”.
As for `CC1=C(/C=C/C(C)=C/C=C/C(C)=C\C(=O)O)C(C)(C)CCC1`, the Potency entry in [3] and in test [4] was “inactive” each time. The compound was classed as inactive in test [5].
In the case of `CCCc1c(OCCCOc2ccc(OCC(=O)O)cc2)ccc(C(C)=O)c1O`, the Potency entry in test [11], in [8] and in test [10] was “inactive” throughout.
For `CN1C2CCC1CC(OC(c1ccccc1)c1ccccc1)C2` (stereo unspecified), the Potency result in test [3] and in [4] was “inactive” throughout. Besides, in test [5], the compound was called inactive.
In the case of `O=c1[nH]c(=S)[nH]c(-c2ccccc2)c1Cc1c(O)ccc2ccccc12`, the activity change, positive = activation in [2] was -42.7% [at 11.4 µM].
As for `COc1cc(CC(=O)O)ccc1O`, the Potency entry in test [11], in test [8] and in [10] was “inactive” in each case.
As to `C=C1C(=O)O[C@@H]2[C@H]3O[C@]3(C)CCC=C(C)CC[C@@H]12`, the Potency result in test [1], in test [2], in test [12] and in test [7] was “inactive” in each case.
Consider `Nc1nc2c(cnn2CCc2ccccc2)c2nc(-c3ccco3)nn12`, for which the Potency in [3] is 31.6 µM (active). Also, the Potency entry in test [2] is “inactive”.
In the case of `NC(=O)CC[C@H](N)C(=O)O`, the Potency result in [4] is “inactive”. In addition, the compound was classed as inactive in [5].
For `O=c1oc(Cl)c(Cl)c2ccccc12`, the Potency result in [11], in test [9] and in test [10] was “inactive” throughout.
Regarding `CCCCCCCCCCCCCCC[C@H](O)[C@H](N)CO`, the Potency result in [11] and in test [10] was “inactive” each time. The figures for the Potency in [13] and in [9] were 12.6 µM (active) and 8.91 µM (active), respectively.
For the compound `NC1CONC1=O` (stereo unspecified), the Potency result in [2] and in test [4] was “inactive” each time. Also, the outcome in test [5] was inactive.
